# In PubChem BioAssay (NCI):
# This is part of a sample that, as a whole, favours compounds with a hit. Of some 83,000 tested, about 20% had one in any assay.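 Single-concentration screen, 48 h exposure, 96-well plates. Endpoint: percent growth. Below 10 = active.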 Unmarked numbers belong to inactive results. Calls of active or inactive are those of the source.
# Tested on: KM12 colon
# Test: NCI-60 one-dose screen, 48 h (100 = growth as untreated, 0 = no growth, -100 = all killed)
# Conditions: 10 µM unless noted
# Description: Growth inhibition of the KM12 human tumor cell line is measured as a screen for anti-cancer activity. Cells are grown in 96 well plates and exposed to the test compound for 48 hours. Compounds are tested at a single concentration, which is 10^-5 M for most compounds. The reported endpoint is percent growth (GI% or GIPRCNT), where numbers from 0 - 100% represent growth inhibition, and numbers from -100% - 0 represent cell death. For example, a value of 40 represents 60% growth inhibition. A value of 0 means no net growth occurred over the course of the experiment. A value of -40 indicates 40% of cells at the beginning of the experiment died by the end of the experiment. A value of -100 means all cells are dead at the end of the experiment.
# NCI-60 Human Tumor Cell Lines Screen was performed using the standard one-dose NCI protocol, which is described in more detail at https://dtp.cancer.gov/discovery_development/nci-60/default.htm.
# Compounds with GIPRCNT values below 10 were considered active. Activity score was based on GIPRCNT using the following formula: […]
# Score is 0 for GIPRCNT values of 100 or above, 50 for GIPRCNT values of 0, and 100 for GIPRCNT values of -100.
row,Structure (SMILES),growth
1,CC(=O)/C(=C\c1c(-c2ccccc2)[nH]c2ccccc12)S(=O)(=O)c1ccccc1,-10.1% (active)
2,CC(=O)c1nn(-c2ccc(C)cc2)cc1C(=O)c1cc2c(ccc3ccccc32)oc1=O,95.1%
3,CCOC(=O)NC1=NCC(C)(C)S1,101%
4,COc1cc([C@@H]2c3cc4c(cc3[C@H](O)[C@H]3COC[C@@H]23)OCO4)cc(OC)c1OC,49.5%
5,O=C(O)c1ccc(-c2nn(-c3ccc(C(=O)O)cc3)cc2CNc2ccc(Br)cc2)cc1,98.1%
6,C=C[C@]1(C)C=C2C(=O)[C@@]3(O)OC[C@@]4(CCCC(C)(C)C43O)C2(O)C(O)C1 (stereo not given in full),89.4%
7,COC1(OC)N=C(N)C2(C#N)C3(C(=O)Nc4ccccc43)C12C#N (stereo not given),101%
8,CCCCCCCCCCCCCCCCC(=O)O.CCCCCCCCCCCCCCCCCC(=O)O.CCCCCCCCCCCCCCCCCC(=O)O.CCCCCCCCCCCCCCCCCC(=O)O.CCCCCCCCCCCCCCCCCC(=O)O.CO[CH-]OC12COC1CC(O)C1(C)C(O)C(OC(C)O)C3=C(C)C(OC(=O)C(O)C([NH-])c4ccccc4)CC(O)(C(OC(=O)c4ccccc4)C21)C3(C)C.[Cu+].[Zn].[Zn].[Zn].[Zn].[Zn] (stereo not given),19.9%
9,O=C(O)CC1Cc2ccccc2C1C(=O)O (stereo not given),96.7%
10,O=C(/C=C1\C(=O)N(Cc2ccccc2)c2ccccc21)c1ccc(OCCN2CCCCC2)cc1,80.6%
11,Nc1cc2c(cc1Br)[nH]c(=O)c1ccccc12,26.2%
12,CCOc1ccc(Br)cc1/C=C(\C#N)c1ccc([N+](=O)[O-])cc1,94.5%
13,NCCCOc1cc2ccccc2cc1C(=O)Nc1ccc(Cl)cc1OC(=O)c1cc2ccccc2cc1OCCCN,-96.5% (active)
14,O=C(NC(=S)NNC(=S)NNc1ccccc1)c1ccccc1,59%
15,CC(Br)c1nc2ccccc2cc1C(N)=O (stereo not given),105%
16,c1cc[c]([Bi]([c]2ccccc2)[c]2ccccc2)cc1,97.1%
17,COC1=C(OC)C(=O)c2ccccc2C1=O,105%
18,CCCCN(CCCC)c1ccc(C(=O)O)cc1,103%
19,O=C1/C(=C\c2cn(-c3nc(N4CCOCC4)nc(N4CCOCC4)n3)c3ccccc23)c2ccccc2N1c1c(Cl)cccc1Cl,88.5%
20,CCC(C)C1NC(=O)C(CC(C)C)NC(=O)C(C)NC(=O)C(C(C)C)NC(=O)C(CCCCN)NC(=O)C(CC(C)C)NC(=O)C(C(C)C)NC(=O)[C@H](C)NC(=O)C(C(C)CC)NC(=O)C(CCCN=C(N)N)NC(=O)C(CCCCN)NC(=O)C(CCCN=C(N)N)NC(=O)C(CCCCN)NC(=O)C([C@H](C)CC)NC(=O)C(CCCCN)NC1=O (stereo not given in full),-6.4% (active)

row,Structure (SMILES),growth
1,COc1ccc(Cn2cc3c(c2-c2ccccc2)CCc2cnoc2-3)cc1N,6.52% (active)
2,O=P(OCCCl)(OCCCl)C(O)c1ccccc1Cl (stereo not given),104%
3,O=[N+]([O-])c1ccc(-c2ncc(-c3ccc(O)cc3O)[nH]2)cc1,112%
4,CCCCCCCCCCN1CC2CCCCC2C1 (stereo not given),65.3%
5,O=C(/C=C/c1cccc(O)c1)c1cccc(-n2cc(-c3ccc(Cl)cc3)[nH]c2=O)c1,-73.3% (active)
6,CCCCCCNC(=O)Oc1ccc(/C(=C(/C)Cc2ccc(OC)cc2)c2ccc(OCCN3CCCCC3)cc2)cc1,85.6%
7,COc1ccccc1Cn1cc2c(c1)-c1oncc1CC2,6.78% (active)
8,COc1ccccc1C(=O)Nc1cccc(-c2cc(=O)c3c(OC)c(OC)c(OC)cc3o2)c1,38.4%
9,CC(C)OCC1CO1 (stereo not given),98.3%
10,C/C(=C\c1ccc2ccccc2c1)[N+](=O)[O-],56%
11,COC(=O)c1cc(O)c2cc3c(cc2c1-c1cc(OC)c(OC)c(OC)c1)OCO3,25.7%
12,COC(=O)/C=C1/CCCCC1(C)C(=O)OC (stereo not given),107%
13,N=C(c1ccccc1)N(Cc1ccccc1)Cc1ccccc1,101%
14,Nc1nc2c(c3cnccc13)C(c1cccc(Br)c1)Cc1cnccc1-2 (stereo not given),13.2%
15,COC(=O)/C=C/c1cc(O)c2oc(-c3ccc(O)c(O)c3)c(C(=O)OC)c2c1,13.8%
16,CCN(CC)c1ccc2nc3ccc(N=Nc4ccc(O)cc4)cc3[n+](-c3ccccc3)c2c1,34.8%
17,O=C(/C(Br)=C/c1ccccc1)c1ccccc1,53.3%
18,COC(=O)[C@H](Cc1cn(C)cn1)NC(=O)[C@H](CC(=O)OCc1ccccc1)NC(=O)Nc1cc(C(F)(F)F)cc(C(F)(F)F)c1,-89.8% [100 µM] (active)
19,N=c1c2c(=O)n3c(nc2nc2sc4ccc(Cl)cc4n12)-c1ccccc1Sc1ccccc1-3,22.6%
20,O=C1Nc2ccccc2/C1=C/c1cn(CC(O)Cn2cc(/C=C3\C(=O)Nc4ccccc43)c3ccccc32)c2ccccc12 (stereo not given),-80.9% (active)
